# Laboratory results taken from PubChem BioAssay.
# Unmarked numbers belong to inactive results. Active and inactive are the calls of the source.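 The calls were made as follows: active = normalized viability below 100% at a tested concentration; inactive = the rest.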
# Test: drug combination growth inhibition, ovarian cancer – cell-based, oncology-focused library, rucaparib conditional, profiling panel (AID 1508598)
# Settings: patient-derived ovarian cancer cells, CellTiter-Glo viability, 144 h, stronger effect = lower value
# [1] = at 5 µM, OCI-P5x cells, with rucaparib 20 µM, 100% = cells with rucaparib alone
# [2] = at 5 µM, OCI-P5x cells, without rucaparib
# [3] = at 0.000305 µM, OCI-C5x cells, with rucaparib 10 µM, 100% = cells with rucaparib alone
# [4] = at 0.000305 µM, OCI-C5x cells, without rucaparib
# [5] = at 0.000305 µM, OCI-P5x cells, with rucaparib 20 µM, 100% = cells with rucaparib alone
# [6] = at 0.000305 µM, OCI-P5x cells, without rucaparib
# [7] = at 0.00122 µM, OCI-C5x cells, with rucaparib 10 µM, 100% = cells with rucaparib alone
# [8] = at 0.00122 µM, OCI-C5x cells, without rucaparib
# [9] = at 0.00122 µM, OCI-P5x cells, with rucaparib 20 µM, 100% = cells with rucaparib alone
# [10] = at 0.00122 µM, OCI-P5x cells, without rucaparib
# [11] = at 0.00488 µM, OCI-C5x cells, with rucaparib 10 µM, 100% = cells with rucaparib alone
# [12] = at 0.00488 µM, OCI-C5x cells, without rucaparib
# [13] = at 0.00488 µM, OCI-P5x cells, with rucaparib 20 µM, 100% = cells with rucaparib alone
# [14] = at 0.00488 µM, OCI-P5x cells, without rucaparib
# [15] = at 0.0195 µM, OCI-C5x cells, with rucaparib 10 µM, 100% = cells with rucaparib alone
# [16] = at 0.0195 µM, OCI-C5x cells, without rucaparib
# [17] = at 0.0195 µM, OCI-P5x cells, with rucaparib 20 µM, 100% = cells with rucaparib alone
# [18] = at 0.0195 µM, OCI-P5x cells, without rucaparib
# [19] = at 0.0781 µM, OCI-C5x cells, with rucaparib 10 µM, 100% = cells with rucaparib alone
# [20] = at 0.0781 µM, OCI-C5x cells, without rucaparib
# [21] = at 0.0781 µM, OCI-P5x cells, with rucaparib 20 µM, 100% = cells with rucaparib alone
# [22] = at 0.0781 µM, OCI-P5x cells, without rucaparib
# [23] = at 0.313 µM, OCI-C5x cells, with rucaparib 10 µM, 100% = cells with rucaparib alone
# [24] = at 0.313 µM, OCI-C5x cells, without rucaparib
# [25] = at 0.313 µM, OCI-P5x cells, with rucaparib 20 µM, 100% = cells with rucaparib alone
# [26] = at 0.313 µM, OCI-P5x cells, without rucaparib
# [27] = at 1.25 µM, OCI-C5x cells, with rucaparib 10 µM, 100% = cells with rucaparib alone
# [28] = at 1.25 µM, OCI-C5x cells, without rucaparib
# [29] = at 1.25 µM, OCI-P5x cells, with rucaparib 20 µM, 100% = cells with rucaparib alone
# [30] = at 1.25 µM, OCI-P5x cells, without rucaparib
# [31] = at 5 µM, OCI-C5x cells, with rucaparib 10 µM, 100% = cells with rucaparib alone
# [32] = at 5 µM, OCI-C5x cells, without rucaparib
structure (smiles),measurement,setting,value
C[C@@H]1C[C@H]2[C@@H]3CCC4=CC(=O)C=C[C@]4(C)[C@]3(F)[C@H](O)C[C@]2(C)[C@]1(O)C(=O)CO,viability,[1],90.8% (active)
same,viability,[2],101%
CCCCCOC(=O)Nc1nc(=O)n([C@@H]2O[C@H](C)[C@@H](O)C2O)cc1F (stereo partly specified),viability,[3],114%
same,viability,[4],111%
same,viability,[5],115%
same,viability,[6],116%
same,viability,[7],119%
same,viability,[8],120%
same,viability,[9],123%
same,viability,[10],115%
same,viability,[11],111%
same,viability,[12],126%
same,viability,[13],115%
same,viability,[14],123%
same,viability,[15],126%
same,viability,[16],113%
same,viability,[17],115%
same,viability,[18],123%
same,viability,[19],101%
same,viability,[20],111%
same,viability,[21],121%
same,viability,[22],118%
same,viability,[23],106%
same,viability,[24],109%
same,viability,[25],115%
same,viability,[26],123%
same,viability,[27],105%
same,viability,[28],117%
same,viability,[29],113%
same,viability,[30],116%
same,viability,[31],107%
same,viability,[32],114%
same,viability,[1],121%
same,viability,[2],122%
CO[C@H]1C[C@@H]2CC[C@@H](C)[C@@](O)(O2)C(=O)C(=O)N2CCCC[C@H]2C(=O)O[C@H]([C@@H](C)C[C@@H]2CC[C@@H](OCCO)[C@H](OC)C2)CC(=O)[C@H](C)/C=C(\C)[C@H](O)[C@@H](OC)C(=O)[C@H](C)C[C@H](C)/C=C/C=C/C=C/1C,viability,[3],103%
same,viability,[4],135%
same,viability,[5],91.8% (active)
same,viability,[6],83.4% (active)
same,viability,[7],106%
same,viability,[8],120%
same,viability,[9],88% (active)
same,viability,[10],74.1% (active)
same,viability,[11],120%
same,viability,[12],115%
same,viability,[13],85% (active)
same,viability,[14],72.9% (active)
same,viability,[15],115%
same,viability,[16],112%
same,viability,[17],79.5% (active)
same,viability,[18],72.3% (active)
same,viability,[19],111%
same,viability,[20],119%
same,viability,[21],86.3% (active)
same,viability,[22],73.1% (active)
same,viability,[23],110%
same,viability,[24],111%
same,viability,[25],88% (active)
same,viability,[26],67.8% (active)
same,viability,[27],115%
same,viability,[28],103%
same,viability,[29],73.4% (active)
same,viability,[30],60.4% (active)
same,viability,[31],123%
same,viability,[32],120%
same,viability,[1],69.5% (active)
same,viability,[2],59.4% (active)
